Laboratory results: ChEMBL document CHEMBL4513216, “Probing the Open Global Health Chemical Diversity Library for Multistage-Active Starting Points for Next-Generation Antimalarials” (ACS Infect Dis, 2020)
Out of some 65,000 compounds screened, about 2,100 (3.2%) showed an effect of 50% or more. The median lay at about -52%. The entries come from a sample that favours strong results as a whole.

system: Plasmodium falciparum; test: Screen against P. falciparum Asexual Blood Stage (ABS), at 5uM; type: functional, Dd2; settings: tested at 5 uM

Row | Structure (SMILES) | INHIBITION
1 | CCc1nc(C2CCCN2Cc2cc(C)nc3ccccc23)no1 (configuration not stated) | -64.8%
2 | CCN1C[C@@H]2CN(S(=O)(=O)c3cccs3)C[C@@H]2C1=O | 64.6%
3 | NC(C(=O)N1CCSc2ccccc2C1)c1ccccc1 (configuration not stated) | 60.9%
4 | COCC(=O)N1CCCC(c2cc(C(F)F)n3ncnc3n2)C1 (configuration not stated) | 10.4%
5 | CCOc1ccccc1C(N)CC(C)C (configuration not stated) | 33.2%
6 | COc1ccc(N2CCN(CC(O)c3cc(C)ccc3C)CC2)cc1 (configuration not stated) | 31.4%
7 | CCOc1ccc(Cl)c(C(=O)NCCC(=O)Nc2ccccn2)n1 | 31.1%
8 | CN1CCO[C@@H]2CN(S(=O)(=O)c3ccccc3)CC[C@@H]2C1 | 33.8%
9 | Cn1cccc1CN1CCC2(CC1)CN(c1ncccn1)CCO2 | -28.5%
10 | CN1CCN(C2CCN(CCOc3cccc(Cl)c3)CC2)C1=O | -9.24%
11 | N#Cc1cccc(OCCN2CCCC2C(=O)NCC(F)(F)F)c1 (configuration not stated) | 1.9%
12 | Cc1nc(N)sc1C(=O)N[C@H]1CN(CCO)C[C@@H]1C1CC1 | -82.2%
13 | O=C(c1ccc(F)cc1)N1CC[C@H]2[C@H]1CCN2CC1CCOCC1 | -112%
14 | NCC1Cc2cc(-c3cncc(C(=O)N4CCCCC4)n3)cc(F)c2O1 (configuration not stated) | 51.3%
15 | CC(Cn1cncn1)NC(=O)N1CC2(CCCC2)c2ccccc21 (configuration not stated) | -89%
16 | c1cnc(N2CCC3(CCN(CC4CCCC4)CC3)C2)nc1 | 43.8%
17 | CCc1nc(CC(=O)N2CCn3c(nnc3C(C)C)C2)cs1 | -56.3%
18 | CN1CCCC(c2nccnc2-c2cccc(C(F)(F)F)c2)C1 (configuration not stated) | 68.7%
19 | CCCC(NC(=O)c1ccc(OC)cc1C)c1nnn[nH]1 (configuration not stated) | -54.4%
20 | COc1ccc(CN2CCOCC3(CCN(C4CCOCC4)C3)C2)cc1 (configuration not stated) | 61%
21 | Cn1cc(CNCCc2cccnc2)c(-c2cccnc2)n1 | -35.7%
22 | c1ccc(Oc2ccc(CNCC3CNc4ccnn4C3)cn2)cc1 (configuration not stated) | -12.8%
23 | Cc1cc(NC(=O)NC(C)CN2CCN(c3ccccc3)CC2)on1 (configuration not stated) | 59.6%

Row | Structure (SMILES) | INHIBITION
24 | CN1CCN(C(CNC(=O)CCn2cccn2)c2cccs2)CC1 (configuration not stated) | -29.5%
25 | O=C(Cc1ccncc1)N1C[C@H]2CC[C@@H](C1)N(Cc1ccccc1)C2=O | -99.2%
26 | CCC(CN1CCCCC1)NC(=O)C1(c2ccc(F)cc2)CC1 (configuration not stated) | 70%
27 | O=C(C1CCS(=O)(=O)CC1)N1C[C@@H]2CC[C@H]1CN(Cc1ccccc1)C2 | -51.3%
28 | CN(Cc1ccccn1)C(CO)c1cccc(Br)c1 (configuration not stated) | -68.3%
29 | COc1cc(CNCCn2ccnc2)cc2c1OCO2 | -86.4%
30 | CCOc1ccccc1C1CCCN1 (configuration not stated) | -8.92%
31 | Cc1noc(CNC(=O)C2CSCCC(=O)N2)n1 (configuration not stated) | -164%
32 | Cc1ccc(CN2CCN(c3cncc(N(C)C)n3)CC2=O)cc1C | -30%
33 | CCOc1ccc(N(C)Cc2nc(C)c(C)o2)cc1 | 43.9%
34 | Cc1c(C(=O)NCCC(=O)N2CCCC2)cccc1-c1ccccn1 | -47.4%
35 | CN1CCC2(CCN(S(=O)(=O)c3ccc(-c4cnco4)s3)CC2)C1 | 68.4%
36 | CCC[C@@H]1CN(C(=O)c2cc3ccccc3cc2O)C[C@H]1N(C)C | 52.8%
37 | Cc1cccc(C)c1OC1CCN(Cc2ccn(C)c(=O)c2)CC1 | -30.1%
38 | Cc1cnc(N2CCC3(CC2)CC3CNC(=O)C2CCC2)nc1 (configuration not stated) | -57.8%
39 | Cc1nc(N2CCC3(CCOC3)C2)c2cc[nH]c2n1 (configuration not stated) | -21.2%
40 | O=C(O)Cn1nc(C2CC2)c2c(-c3cccs3)ccnc21 | -7.45%
41 | CN(Cc1nccn1C)C1CCCN(CCCc2ccccc2)C1 (configuration not stated) | 63.9%
42 | c1ccc(-c2cc(CNCCN3CCCC3)c3nnnn3c2)cc1 | -1.88%
43 | Cc1noc(C)c1-c1cccc(CC2CCN(C(=O)c3cscn3)C2)n1 (configuration not stated) | -100%
44 | CN(C)CC1CSCCCN1C(=O)c1ccc(-c2ccccc2)cc1 (configuration not stated) | 6.37%
45 | CN(C)CC1CSCCCN1S(=O)(=O)Cc1ccc(C(F)(F)F)cc1 (configuration not stated) | 10.1%
46 | Cc1cnn(C2CN(Cc3nnc(Cc4ccccc4)o3)C2)c1 | 51.8%

Row | Structure (SMILES) | INHIBITION
47 | CCC(CC)C(=O)Nc1ccc2oc(=O)n(CCN(C)C)c2c1 | 25.5%
48 | Cc1cc(CN2CCOC(Cn3nc(C)cc3C)C2)on1 (configuration not stated) | 46.7%
49 | COCc1ncn2c1CN(C(=O)c1cccc3cccnc13)CC2 | -90.6%
50 | Cn1ncc2c(NC3CCCN(C(=O)C4CC4)C3)nc(C(C)(C)C)nc21 (configuration not stated) | -74%
51 | CN1CC(=O)N(c2ccccc2)Cc2c(NC3CC3)ncnc21 | -97.2%
52 | Cn1nc(CNC(=O)c2ccc3nsnc3c2)c2c1CCOC2 | -37.5%
53 | O=C(c1cccnc1)N1CCCC1c1cc[nH]n1 (configuration not stated) | -66.5%
54 | CCOc1c(Cl)cccc1NCc1cc(C)on1 | -51.8%
55 | COc1ccc(C(NCc2cccc(C#N)c2)C2CC2)cc1 (configuration not stated) | 48.3%
56 | CO[C@H]1CN(C(=O)c2cn3cc(C)ccc3n2)CC[C@@]12CCCO2 | -142%
57 | COc1cccc(CN2C[C@@H]3COC[C@]3(COCc3ccncc3)C2)c1 | 33.5%
58 | Clc1cccc(Cl)c1CNCCOc1ccccn1 | -77.7%
59 | O=C(Nc1ccc2c(c1)C(=O)NC2=O)c1cccs1 | -80.7%
60 | CCN1CCC(CNCc2c[nH]nc2C(C)(C)C)C1 (configuration not stated) | -143%
61 | CC(C)CC(C)NCc1cccnc1N1CCOCC1 (configuration not stated) | 60.8%
62 | N#CCCN(C(=O)CN1CCCC1Cc1ccccc1)c1ccccc1 (configuration not stated) | 22.1%
63 | c1csc(CN2CCO[C@@H]3CN(C4CCOCC4)C[C@@H]3C2)c1 | -93.2%
64 | CC(C)c1ccc(O)c(C(=O)NCc2cc[nH]n2)c1 | -97.2%
65 | Cc1ccc(C(=O)O)c(N2Cc3cnc(C(C)(C)C)nc3C2)n1 | -21.3%
66 | CCNC(=O)[C@@H]1C[C@H](N)CN1Cc1ccc(Sc2ccc(C)cc2)o1 | 64.6%
67 | Cc1nc(-c2ccc(F)cc2)cc(C2CCNCC2)n1 | -33.4%
68 | Cc1ncc(CN(C)CC(O)c2ccc(Br)cc2)s1 (configuration not stated) | 22.6%
69 | CC1(C)CN(CCC(=O)NCc2cccc(Cl)c2)CC[C@]1(C)O | 53.1%

Row | Structure (SMILES) | INHIBITION
70 | Cc1nnc2n1CCN(Cc1ncc(-c3ccccc3)o1)C2 | -95.9%
71 | O=C(CCCOc1ccccc1F)NCCCC(=O)Nc1cn[nH]c1 | -97.2%
72 | CC(C)(C)NC(=O)N1CCC(Oc2ccc(C(F)(F)F)cn2)CC1 | -12%
73 | COc1ccc(CNC2CCN(c3ccccc3)C2)c(OC)c1OC (configuration not stated) | 55.2%
74 | O=C1NCC2(CCCN(CCc3ccccc3)C2)Oc2ccccc21 (configuration not stated) | 51.7%
75 | CN(Cc1cn2c(n1)CN(C1CCOCC1)CC2)Cc1ccco1 | -29.2%
76 | CCN(CC)Cc1nc2c(o1)CN(S(=O)(=O)c1cccs1)C2 | -61.5%
77 | Cc1ccc(CN(CCCn2ccnc2)Cc2c[nH]nc2C(C)(C)C)s1 | 33.5%
78 | CC1(C(=O)N2CCOCC2)CN(C2CCCCC2)CCO1 (configuration not stated) | -82.9%
79 | Cn1ccnc1CN1CCC(c2ccnc(-c3cccc(O)c3)c2)C1 (configuration not stated) | 30.7%
80 | CCN1C(=O)CC(c2ccccc2)C12CCN(CC1CCOCC1)CC2 (configuration not stated) | 50.3%
81 | CCN(CC)c1nc2ccsc2c(=O)n1CCC(=O)NC1CCCC1 | -39.2%
82 | CC(C)CN1CCCC1c1ccc(C(=O)Nc2cc[nH]n2)s1 (configuration not stated) | 44.6%
83 | Cc1ccc(S(=O)(=O)NCCc2cccnc2)cc1C | -35.5%
84 | CNc1ccc(CC2CCCN(Cc3c[nH]cn3)C2)nn1 (configuration not stated) | -105%
85 | C[C@@H](CO)NC(=O)c1ccc2nc(NS(C)(=O)=O)sc2c1 | -104%
86 | CN(Cc1cccs1)C(=O)CN1CCOC(Cn2cncn2)C1 (configuration not stated) | -56%
87 | CCN(CC)c1ccc(NS(=O)(=O)c2cccnc2)cn1 | 59.3%
88 | Cc1ccc(C(=O)N2C[C@H]3CCC[C@@]3(COCC3CCOCC3)C2)o1 | -35.2%
89 | Cn1cccc1-c1cc(C(=O)NCCCc2csc(N)n2)[nH]n1 | -75.5%
90 | COCCCNC(=O)CN(C)C(C)c1nc(C(C)C)no1 (configuration not stated) | -119%
91 | Cc1cc(CN2CCC(CNS(=O)(=O)c3ccccc3Cl)CC2)c(C)o1 | 53.6%
92 | COc1cc2c(cc1CNC(=O)C(C)n1ccnc1C(C)C)OCCO2 (configuration not stated) | 11.4%

Row | Structure (SMILES) | INHIBITION
93 | CSc1ccc(CNC(c2ccccc2F)c2nccn2C)cc1 (configuration not stated) | -98%
94 | CCCC(C)NCc1cccnc1N1CCN(c2ccccn2)CC1 (configuration not stated) | 51.4%
95 | CNC(=O)C1(c2cnccn2)CCCN1C(=O)c1cccc(C)n1 (configuration not stated) | -80.1%
96 | COc1ccc(-n2ccc(C(=O)NCCN3CCCC(C)C3)n2)cc1 (configuration not stated) | 7.72%
97 | CCN1CCCC(O)(CNCc2ccccc2F)C1 (configuration not stated) | 40.6%
98 | CN(C(=O)COc1ccc(F)cc1)[C@@H]1CC[C@@H](n2ccnc2)[C@@H]1O | -72.8%
99 | Cc1cc(C)c(Cn2cncn2)cc1CN1CCC(CN)C1 (configuration not stated) | 69%
100 | CC(C)c1nnc2ccc(N3CCC(C(=O)Nc4nccs4)CC3)nn12 | 66.9%
101 | CN1CCN(Cc2cn3c(n2)CN(C(=O)N2CCOCC2)CC3)CC1 | -121%
102 | CCC(NC(=O)NCc1cccc(N(C)C)n1)c1nccs1 (configuration not stated) | -84.7%
103 | CCC(CN1CCOCC1)n1cncc1-c1ccc2c(c1)CCCN2C (configuration not stated) | 31.4%
104 | COc1ccc(-c2ccnc(N)c2)c(OC)c1 | -90.3%
105 | CN(C)Cc1ccc(C(=O)N2CCCC(COc3ccc(F)cc3)C2)o1 (configuration not stated) | 17.1%
106 | Cc1noc([C@@H]2CCO[C@@H]3CCN(Cc4ccc(C)s4)C[C@@H]32)n1 | 10.3%
107 | CCC(=O)N(C)C1CCN(Cc2ncc(C)c(OC)c2C)CC1 | -102%
108 | CN(Cc1ccco1)[C@@H]1CN(Cc2nccn2C)[C@@H]2CCCO[C@H]12 | -23.8%
109 | CCn1ncc2c1C(COCC1CC1)CN(c1ccc(C)nn1)C2 (configuration not stated) | 40.1%
110 | CCOCCN1C[C@H](c2cccc(OC)c2)[C@@H](N)C1 | -3.38%
111 | CC(c1ccc(F)cc1F)N1CCN(CCC(=O)O)CC1 (configuration not stated) | -11.3%
112 | CCc1nc(C2CCCN(C(=O)c3ccccc3F)C2)no1 (configuration not stated) | -49.5%
